# Results as given in publication PMC5540273 (PLoS ONE, 2017).
# pKd: −log10 of the molar value.
# Key:
# PFTK1 = tested on: T1, PFTK1
# T1 construct: gene CDK14
# PIP5K2C = tested on: T2, PIP5K2C
# T2 construct: gene PIP4K2C
# 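Note: kd values determined as follow-up on hits from a single-replicate KINOMEscan panel screen.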
smiles,measurement,setting,value
COc1cc2nccc(Nc3ccc(NC(=O)c4ccc(C)cc4)c(O)c3)c2cc1OC.Cl [GW440132],pKd,PFTK1,< 5.00
same,pKd,PIK3C2B,< 5.00
same,pKd,PIK3CA,< 5.00
same,pKd,PIK3CG,< 5.00
CS(=O)(=O)c1ccc(-c2c(-c3ncn[nH]3)sc(N3CCOCC3)c2C#N)cc1,pKd,PIK3CA,7.68
COc1cc2ncn(-c3cc(OCC4CCCO4)c(C(N)=O)s3)c2cc1OC (centres unmarked) [GSK204607],pKd,PIP5K1C,5.11
COc1ccc(CNC(=O)NC2CCN(c3ccnc(Nc4cc(OC)c(OC)c(OC)c4)n3)C2)cc1 (centres unmarked) [GSK1379748],pKd,PIP5K2C,6.22
COc1ccc(Nc2nccc(-c3cccc(NC(=O)c4cc5cc(F)ccc5[nH]4)c3)n2)cc1 [GSK1229782],pKd,PIP5K2C,5.85
